# Compound activity as filed in PubChem BioAssay.
# Six1-Eya2 blk = blocks human Six1 binding to Eya2; Q15475+O00167; AlphaScreen GST-Six1/His-Eya2 binding, biochemical; active compounds read low; activity change, % (test concentration not listed); actives 0.56% (n = 360,000); AID 651725
#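 AlphaScreen with GST-Six1 and His-Eya2 (5X mix: 250 nM and 500 nM), glutathione donor and nickel acceptor beads; buffer 50 mM Tris pH 8.0, 300 mM NaCl, 1 mM TCEP; 1 h at 37 C in the dark.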
# L3MBTL1 block = blocks human L3MBTL1. AlphaScreen L3MBTL1–H3K9me1 peptide binding. Q9Y468. actives 0.66% (n = 230,000). Potency, µM (top dose mostly 57.1 µM), actives largely listed as inhibitors; active means well fitted inhibition curve with a large enough effect; inconclusive means small, poorly fitted or top-dose-only effect; inactive means no such curve, though single readings can be large or run the other way; further: nearly all actives have a fitted effect of over 60% in size
# Target sequence (Q9Y468 whole entry, looked up): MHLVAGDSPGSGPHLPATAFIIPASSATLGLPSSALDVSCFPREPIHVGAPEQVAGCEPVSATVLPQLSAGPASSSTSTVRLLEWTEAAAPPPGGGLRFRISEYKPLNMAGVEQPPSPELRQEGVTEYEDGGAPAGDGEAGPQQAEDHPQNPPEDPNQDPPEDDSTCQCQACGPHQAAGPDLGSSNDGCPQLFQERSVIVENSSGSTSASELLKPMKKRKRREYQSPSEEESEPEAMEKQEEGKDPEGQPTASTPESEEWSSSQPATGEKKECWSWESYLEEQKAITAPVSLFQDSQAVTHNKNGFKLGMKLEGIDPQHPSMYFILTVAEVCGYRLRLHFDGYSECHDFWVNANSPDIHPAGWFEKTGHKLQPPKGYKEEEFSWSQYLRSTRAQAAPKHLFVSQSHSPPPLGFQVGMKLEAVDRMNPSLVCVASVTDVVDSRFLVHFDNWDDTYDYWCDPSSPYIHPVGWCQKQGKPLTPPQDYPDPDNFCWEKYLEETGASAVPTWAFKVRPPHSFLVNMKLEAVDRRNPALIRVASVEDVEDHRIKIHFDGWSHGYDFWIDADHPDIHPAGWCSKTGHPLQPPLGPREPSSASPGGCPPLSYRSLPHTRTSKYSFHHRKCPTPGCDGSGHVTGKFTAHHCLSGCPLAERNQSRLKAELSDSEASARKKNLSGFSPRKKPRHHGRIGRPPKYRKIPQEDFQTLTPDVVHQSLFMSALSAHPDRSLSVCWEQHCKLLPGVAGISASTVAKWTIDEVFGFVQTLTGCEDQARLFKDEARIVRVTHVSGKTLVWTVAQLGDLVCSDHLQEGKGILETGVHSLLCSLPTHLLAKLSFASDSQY
#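 AlphaScreen assay: L3MBTL1 (50 nM final) was preincubated 30 min at room temperature with biotinylated H3(1-15)K9me1 peptide (75 nM final), then 30 min with library compounds; streptavidin donor and nickel chelate acceptor beads (10 ug/mL final) added, 30 min dark.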
# KDM4E inh = JMJD2E (human) inhibition; B2RXH2; JMJD2E catalytic domain, FDH-coupled NADH fluorescence (FDH is formaldehyde dehydrogenase); Potency, µM (top dose mostly 57.1 µM), actives largely listed as inhibitors; actives 1.6% (n = 230,000); AID 2147; active means well fitted inhibition curve with a large enough effect, not every such curve was filed as active; inconclusive means small, poorly fitted or top-dose-only effect, or another doubt; inactive means no such curve, though single readings can be large or run the other way; further: nearly all actives have a fitted effect of over 50% in size
# CtBP-E1A inh = inhibitors of CtBP/E1A interaction; AlphaScreen GST-E1A/His-CtBP binding, 1536-well; active compounds read low; activity change, % (test concentration not listed); actives 0.49% (n = 340,000); AID 651724
#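 AlphaScreen with 125 nM GST-E1A and 125 nM His-CtBP (5X stocks) in Tris pH 8.0, 300 mM NaCl, BSA, Tween 20, TCEP. Compounds preincubated 2 h at 37 deg C, then glutathione donor/nickel acceptor beads added for 1 h at 37 deg C in dark.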
# Hits are given with their value; - = inactive; ? = inconclusive; . = no result given; ! = not confirmed by another sample; [ ] = another dose, or the depositor's remark. Many of the other results were omitted from the sample, so hits are more common in it than they were. Unless noted, no stated cut-off is given here; in the data, active means activity change below about -65%; inconclusive means mostly about -30% to -63%; inactive means weaker than that.
SMILES,Six1-Eya2 blk,L3MBTL1 block,KDM4E inh,CtBP-E1A inh
COc1cc(C(Nc2ccccn2)c2ccc3ccc(C)nc3c2O)cc(OC)c1O (stereo not drawn),?,-,22µM,-
Cc1ccc2[nH]c(C)c(CC(=O)O)c2c1,-,.,22µM,-
O=C(CNc1ccccc1)N/N=C/c1ccc([N+](=O)[O-])o1,-,-,-,-
COc1ccccc1NC(c1cccnc1)c1ccc2cccnc2c1O (stereo not drawn),-79,?,11µM,-78
Oc1ccc(N2CCN(c3ncnc4sc(-c5ccccc5)cc34)CC2)cc1,-,?,16µM,-
Cc1cccc(NC2=C/C(=N/S(=O)(=O)c3cccs3)c3ccccc3C2=O)c1,-,1.6µM,-,?
CC1OC(CC(=O)O)CC2=C1C(=O)c1c(O)cccc1C2=O (stereo not drawn),-89,.,.,-
Nc1ccc(N2CCN(c3ccc(F)cc3)CC2)cc1,-,-,-,-
O=C(N/N=C/c1c(O)ccc2ccccc12)c1ccc[n+](CCO)c1,-90.7,35.5µM,31.6µM,-90.0
CCOc1cc2c(C#N)c(N3CCCC3)nc(N)c2c(N)n1,-,.,.,.
C[C@@H](C(=O)Nc1ccc2ccccc2c1)[C@H]1C[C@]1(C)[C@H](NS(=O)(=O)c1ccc(-c2ccccc2)cc1)c1ccccc1,-,-,-,-
Cc1ccc(OCCNC(=O)CNC(=O)c2ccccc2Cl)cc1,-,-,.,-
CN1CCN(C(c2ccc(Cl)cc2)c2cc(Cl)c3cccnc3c2O)CC1 (stereo not drawn),?,.,.,-80.4
CC(C)(C)NC(=O)CCN(/N=C/c1ccc([N+](=O)[O-])o1)C1=NS(=O)(=O)c2ccccc21,-88,-,-,-74
Oc1ccc(COc2cccc3ccccc23)c2cccnc12,.,-,.,.
CC1CC(C)CN(CC(=O)NNC(=O)COc2ccc(Cl)cc2)C1 (stereo not drawn),-,-,.,.
Nc1c(S(=O)(=O)c2ccccc2)c2nc3ccccc3nc2n1/N=C/c1cccc(O)c1,-75,-,?,-84
CSc1nc(N)n2nc(C)cc2n1,-89.3,.,.,-92.1
COC/C=C/C1=CC2=CC(=O)C(C)(OC(=O)c3cnc4ccccc4n3)C(=O)C2=CN1c1ccc(CO)cc1 (stereo not drawn),.,3.16µM,-[11.4 µM],.
COc1ccc(C(=O)Nc2cccc(-c3nnc(-c4ccco4)o3)c2)cc1,?,.,-,?
O=[N+]([O-])c1cc(CN2CCOCC2)c2cccnc2c1O,-88,1.3µM,-,-
CCOC(=O)c1cc(-c2ccc(OC)cc2)nn1-c1ccc(C(=O)O)cc1,-,-,-,-
CC(=O)N1N=C(c2ccc3nccnc3c2)CC1c1ccccc1 (stereo not drawn),-,-,-,-
CCCn1c(NC(=S)Nc2ccccc2)nc2ccccc21,-,?,-,-
Cc1cc2ccccn2c1C(=O)c1nc(NCc2ccccc2)ncc1Cl,-,?,-,.
SMILES,Six1-Eya2 blk,L3MBTL1 block,KDM4E inh,CtBP-E1A inh
CCCCCCC/C=N/Nc1nnc(Cc2ccccc2)c(=O)[nH]1,-,.,.,-
CCCCn1c(SCC(=O)c2ccc(O)c(O)c2)nc2ccsc2c1=O,-,-,?,-
COc1cccc(-n2c(SCC(=O)NCCC3=CCCCC3)nc3n[nH]c(C)c3c2=N)c1,-79,-,?,-70
CCc1ccc(S(=O)(=O)/N=C2\C=C(Nc3cccc(C(=O)O)c3)C(=O)c3ccccc32)cc1,?,.,.,-75
O=C(N/N=C/c1cccc([N+](=O)[O-])c1)c1cccs1,-,-,-,-
COCOc1c2c(c(OCOC)c3c(OCOC)cccc13)/C(=N/N[S+](=O)([O-])c1ccc(C)cc1)C1=C2CCCC1,.,.,-,.
COc1ccc(C(CNC(=O)CNC(=O)c2cccc(F)c2)N2CCOCC2)cc1 (stereo not drawn),-,.,.,-
CCOC(=O)c1c(C)oc2c1c(CN1CCN(C(=O)OCC)CC1)c(O)c1ccccc12,-,-,25µM,-
CCN(CC)S(=O)(=O)c1ccc(N2CCOCC2)c(NC(=O)c2cc(-c3ccccn3)nc3ccccc23)c1,-,-,13µM,-
O=C(Oc1ccc2c(c1)OCC2=O)c1ccccc1,-71,.,-,-
Nc1ccn([C@@H]2O[C@H](CO)[C@@H](O)[C@@H]2O)c(=O)n1,-,-,0.89µM!,-
CN(CC(=O)Nc1ccc(Cl)c(Cl)c1)C(=O)C1CCCC1,-,-,.,.
O=C(N/N=C/c1cc([N+](=O)[O-])ccc1O)c1ccc2c(c1)OCCO2,-80.8,-,25.1µM,-
O=C1CC(c2ccco2)CC(O)=C1C=NCC1NCCc2ccccc21 (stereo not drawn),-,-,20µM,-
